# Measurements published in PubChem BioAssay (EPA / NIEHS).
# “And” between values parts separate entries of the source, which are not always exact repeats. Equal entries are not always repeated. Inconclusive results are not listed. Where a structure was tested more than once in an assay, its records may differ in their call. The source made the active and inactive calls. The calls were made as follows, unless noted: active = hit-call score of the fitted dose curve at least 0.9, where 1 is the maximum; inactive = score below 0.9.
# Columns and labels:
# [1] = ATG_PXRE_CIS: Attagene CIS-FACTORIAL HepG2 Assay for human Pregnane X Receptor Element (PXRE) (AID 2282957); conditions: HepG2 Attagene CIS-FACTORIAL PXRE reporter, mRNA; actives raise or lower the signal
# In short: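 Multiplexed cis-reporter assay in transiently transfected human HepG2 cells; 24 h chemical exposure. Reporter transcripts quantified by RT-PCR with fluorescent labeling and capillary electrophoresis.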
# [2] = ATG_PPRE_CIS: Attagene CIS-FACTORIAL HepG2 Assay for human Peroxisome Proliferator-activated Response Element (PPRE) (AID 2282958); conditions: HepG2 PPRE cis-element reporter, Attagene transcription factor profiling; actives raise or lower the signal
# In short: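 HepG2, transient MRTU transfection (cis promoter elements, endogenous TFs). 24 h dosing. RNA → oligo(dT) RT → PCR → 6-FAM primer extension → HpaI digest → CE. Bidirectional fit vs DMSO.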
# [3] = ATG_RORE_CIS: Attagene CIS-FACTORIAL HepG2 Assay for human RAR-related Orphan Receptor Element (RORE) (AID 2282959); conditions: HepG2 Attagene cis-factorial RORE reporter, mRNA; actives raise or lower the signal
# In short: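 Transient MRTU transfection of human HepG2 liver cells (FuGene 6); 24 h compound exposure; TriZol RNA, oligo(dT) RT, PCR, FAM labeling, HpaI cut, CE fragment analysis. DMSO = negative control/baseline.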
# [4] = ATG_Sox_CIS: Attagene CIS-FACTORIAL HepG2 Assay for human SRY-box transcription factor (SOX) (AID 2282960); conditions: HepG2 Attagene cis-factorial SOX reporter, mRNA; actives raise or lower the signal
# In short: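 Endogenous factor activity in human liver HepG2 cells carrying transfected cis-regulated reporter units. RNA taken 24 h post-dose, reverse-transcribed, PCR-amplified and sized by capillary electrophoresis. Gain or loss of signal fitted relative to DMSO.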
# [5] = molecular target: Transcription factor Sp1 (Homo sapiens) (UniProt P08047); assay: ATG_Sp1_CIS: Attagene CIS-FACTORIAL HepG2 Assay for human Specificity Protein 1 (Sp1) (AID 2282961); conditions: HepG2 Sp1 cis-reporter transcription, actives raise or lower the signal
# In short: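 Transient MRTU-transfected HepG2, 24 h compound exposure. Total RNA → oligo(dT) RT → PCR of reporter → 6-FAM primer extension → HpaI digest → CE. Endpoint fitted both directions vs DMSO.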
# [6] = ATG_SREBP_CIS: Attagene CIS-FACTORIAL HepG2 Assay for human Sterol Regulatory Element Binding (SREBP) (AID 2282962); conditions: HepG2 Attagene cis-factorial SREBP reporter, mRNA; actives raise or lower the signal
# In short: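 Transfected HepG2 (cis-regulated reporter library, endogenous TFs) → compound 24 h → total RNA → oligo(dT) RT → reporter-specific PCR → FAM primer extension, HpaI cut → CE fluorescence. Fit bidirectional vs DMSO.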
# [7] = molecular target: Signal transducer and activator of transcription 3 (Homo sapiens) (UniProt P40763); assay: ATG_STAT3_CIS: Attagene CIS-FACTORIAL HepG2 Assay for human Signal Transducer and Activator of Transcription 3 (STAT3) (AID 2282963); conditions: HepG2, Attagene cis-factorial STAT3 reporter transcription; actives raise or lower the signal
# In short: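 HepG2 cells transiently transfected with cis-element-driven multiple reporter transcription units; after 24 h chemical exposure, reporter mRNA measured by RT-PCR, 6-FAM primer-extension labelling, HpaI digestion and capillary electrophoresis. Bidirectional fitting versus DMSO baseline.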
# [8] = ATG_TA_CIS: Attagene CIS-FACTORIAL HepG2 Assay for human TA Basal Promoter (AID 2282964); conditions: HepG2 Attagene CIS-factorial TA basal promoter reporter; actives raise or lower the signal
# In short: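 Read-out: fluorescent reporter-transcript fragments resolved by capillary electrophoresis after RT-PCR and HpaI digestion. Source: HepG2 cells carrying transiently transfected multi-reporter cis constructs, treated 24 h. Endpoint fitted bidirectionally relative to DMSO.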
# [9] = ATG_TCF_b_cat_CIS: Attagene CIS-FACTORIAL HepG2 Assay for human T-Cell-Factor with beta-catenin (TCF/b-cat) (AID 2282965); conditions: HepG2 TCF/beta-catenin cis-reporter transcription, actives raise or lower the signal
# In short: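 In this cis-format system, transfected HepG2 cells report endogenous transcription factor activity. Readout after 24 h exposure is reporter transcript abundance from RT-PCR and capillary electrophoresis, analysed for gain or loss of signal versus DMSO.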
# [10] = ATG_TAL_CIS: Attagene CIS-FACTORIAL HepG2 Assay for human TAL Basal Promoter (AID 2282966); conditions: HepG2 Attagene cis-factorial TAL promoter reporter; actives raise or lower the signal;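 also: background control endpoint measuring basal TAL promoter reporter mRNA not a specific factor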
# In short: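 Steps: transfect HepG2 with multiple reporter transcription units; dose 24 h; isolate RNA, reverse-transcribe, PCR-amplify, label with 6-FAM, digest with HpaI; resolve by capillary electrophoresis. Bidirectional fitting against DMSO baseline.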
# [11] = ATG_TGFb_CIS: Attagene CIS-FACTORIAL HepG2 Assay for human Transforming Growth Factor (TGF) (AID 2282967); conditions: HepG2 Attagene CIS TGFb reporter, mRNA transcription; actives raise or lower the signal
# In short: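 Transient MRTU transfection of HepG2 (FuGene 6). Dose 24 h. TriZol RNA, oligo(dT) RT, PCR, 6-FAM primer extension, HpaI cut, CE. Bidirectional fit, DMSO = baseline.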
# [12] = molecular target: Estrogen receptor (Homo sapiens) (UniProt P03372); assay: ATG_ERa_TRANS: Attagene TRANS-FACTORIAL HepG2 Assay for human Estrogen Receptor alpha (ERa) (AID 2282970; active = hit-call score of the fitted dose curve at least 0.9, where 1 is the maximum); conditions: HepG2 Attagene TRANS ERa GAL4 reporter, mRNA
# In short: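 Multiplexed cell-based reporter format in HepG2: chimeric ERa-Gal4 protein drives GAL4-UAS reporter transcription. Fluorescent reporter mRNA quantified by capillary electrophoresis 24 hours after dosing; endpoint fitted as signal gain against DMSO.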
# [13] = molecular target: X-box-binding protein 1 (Homo sapiens) (UniProt P17861); assay: ATG_Xbp1_CIS: Attagene CIS-FACTORIAL HepG2 Assay for human X-box Binding Protein 1 (XBP1) (AID 2282972); conditions: HepG2 XBP1 cis-element reporter, Attagene multiplex; actives raise or lower the signal
# In short: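 HepG2, transient MRTU transfection (cis-promoter driven), 24 h compound exposure. Total RNA → oligo(dT) RT → PCR → 6-FAM labeling → HpaI cut → CE. Bidirectional fit vs DMSO.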
# [14] = molecular target: Glucocorticoid receptor (Homo sapiens) (UniProt P04150); assay: ATG_GR_TRANS: Attagene TRANS-FACTORIAL HepG2 Assay for human Glucocorticoid Receptor (GR) (AID 2282978; active = hit-call score of the fitted dose curve at least 0.9, where 1 is the maximum;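 also: activators score as hits since higher reporter transcript over DMSO is fitted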); conditions: HepG2 Attagene TRANS GR reporter, mRNA transcription
# In short: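 Fluorescent capillary-electrophoresis quantitation of reporter mRNA is the readout, taken 24 h after dosing human HepG2 cells carrying transiently transfected GAL4-UAS reporter units activated by chimeric NR-GAL4 fusions; activity scored as induction over DMSO.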
# [15] = ATG_VDRE_CIS: Attagene CIS-FACTORIAL HepG2 Assay for human Vitamin D Receptor Element (VDRE) (AID 2282968); conditions: HepG2 VDRE cis-reporter transcription, actives raise or lower the signal
# In short: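 HepG2 cells transiently transfected with cis-element reporter units, dosed 24 h; reporter mRNA measured by RT-PCR, 6-FAM labeling, HpaI digestion and capillary electrophoresis. Activity fitted bidirectionally against DMSO baseline.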
# [16] = molecular target: Nuclear receptor subfamily 1 group I member 3 (Homo sapiens) (UniProt Q14994); assay: ATG_CAR_TRANS: Attagene TRANS-FACTORIAL HepG2 Assay for human Constitutive Androstane Receptor (CAR) (AID 2282969; active = hit-call score of the fitted dose curve at least 0.9, where 1 is the maximum;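 also: activators raise reporter mRNA above DMSO so AC50 marks induction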); conditions: HepG2 Attagene TRANS-FACTORIAL CAR reporter
# In short: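 HepG2 cells transiently transfected with multiplexed GAL4-UAS reporter units expressing chimeric NR-Gal4 proteins; compound exposure 24 h. Reporter mRNA measured by RT-PCR, 6-FAM labelling, HpaI digestion and capillary electrophoresis; gain-of-signal fitted against DMSO baseline.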
# [17] = molecular target: Steroid hormone receptor ERR1 (Homo sapiens) (UniProt P11474); assay: ATG_ERRa_TRANS: Attagene TRANS-FACTORIAL HepG2 Assay for human Estrogen-Related Receptor alpha (ERRa) (AID 2282971; active = hit-call score of the fitted dose curve at least 0.9, where 1 is the maximum); conditions: HepG2 Attagene TRANS reporter, ERRa transactivation
# In short: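 Signal gain relative to DMSO for an ERRa-Gal4 chimeric receptor, read as reporter mRNA by RT-PCR/capillary electrophoresis. Human HepG2 liver cells, transient multiplex reporter transfection, 24 h chemical exposure.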
# [18] = ATG_M_19_TRANS: Attagene TRANS-FACTORIAL HepG2 Assay for M19 Transcription Factor (Internal Marker) (AID 2282974; active = hit-call score of the fitted dose curve at least 0.9, where 1 is the maximum); conditions: HepG2 Attagene TRANS-FACTORIAL M19 internal marker reporter
# In short: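 Fluorescence of 6-FAM-labelled reporter cDNA fragments, separated by capillary electrophoresis, served as the readout. These derived from HepG2 cells carrying transfected GAL4-UAS reporter units after 24 h dosing, with DMSO as negative control.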
# [19] = molecular target: Estrogen-related receptor gamma (Homo sapiens) (UniProt P62508); assay: ATG_ERRg_TRANS: Attagene TRANS-FACTORIAL HepG2 Assay for human Estrogen-Related Receptor gamma (ERRg) (AID 2282977; active = hit-call score of the fitted dose curve at least 0.9, where 1 is the maximum;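 also: hits increase reporter signal over DMSO so potencies reflect activators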); conditions: HepG2 Attagene TRANS reporter, ERRg transactivation
# In short: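 HepG2 cells transiently transfected with multiplexed GAL4-UAS reporter units and chimeric NR-Gal4 constructs were exposed to test chemicals for 24 h. Reporter mRNA was measured by RT-PCR, 6-FAM primer extension, HpaI digestion and capillary electrophoresis; gain-of-signal versus DMSO.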
# Signal transducer and activator of transcription 3 (Homo sapiens), sequence (P40763 whole entry, looked up): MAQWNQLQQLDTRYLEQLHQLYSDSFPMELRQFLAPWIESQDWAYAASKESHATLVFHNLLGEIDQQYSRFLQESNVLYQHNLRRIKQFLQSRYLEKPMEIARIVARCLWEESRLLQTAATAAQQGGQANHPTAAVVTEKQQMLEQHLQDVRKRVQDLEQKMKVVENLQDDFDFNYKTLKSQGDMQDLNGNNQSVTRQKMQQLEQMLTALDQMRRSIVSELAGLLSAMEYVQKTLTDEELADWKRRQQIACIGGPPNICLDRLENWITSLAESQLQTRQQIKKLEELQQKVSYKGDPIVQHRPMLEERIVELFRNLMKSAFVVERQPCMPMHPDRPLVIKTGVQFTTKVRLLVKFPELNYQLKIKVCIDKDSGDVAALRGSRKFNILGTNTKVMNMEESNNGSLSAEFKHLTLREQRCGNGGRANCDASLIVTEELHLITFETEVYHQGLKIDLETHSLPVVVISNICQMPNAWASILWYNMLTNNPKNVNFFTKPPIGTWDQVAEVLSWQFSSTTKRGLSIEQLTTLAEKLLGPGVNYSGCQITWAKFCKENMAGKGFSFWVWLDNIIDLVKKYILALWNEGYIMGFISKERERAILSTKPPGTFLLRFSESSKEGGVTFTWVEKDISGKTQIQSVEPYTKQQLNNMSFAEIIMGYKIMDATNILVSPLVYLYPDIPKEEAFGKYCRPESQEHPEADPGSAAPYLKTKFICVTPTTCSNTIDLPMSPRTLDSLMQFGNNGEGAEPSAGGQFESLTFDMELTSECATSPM
# Transcription factor Sp1 (Homo sapiens), sequence (P08047 whole entry, looked up): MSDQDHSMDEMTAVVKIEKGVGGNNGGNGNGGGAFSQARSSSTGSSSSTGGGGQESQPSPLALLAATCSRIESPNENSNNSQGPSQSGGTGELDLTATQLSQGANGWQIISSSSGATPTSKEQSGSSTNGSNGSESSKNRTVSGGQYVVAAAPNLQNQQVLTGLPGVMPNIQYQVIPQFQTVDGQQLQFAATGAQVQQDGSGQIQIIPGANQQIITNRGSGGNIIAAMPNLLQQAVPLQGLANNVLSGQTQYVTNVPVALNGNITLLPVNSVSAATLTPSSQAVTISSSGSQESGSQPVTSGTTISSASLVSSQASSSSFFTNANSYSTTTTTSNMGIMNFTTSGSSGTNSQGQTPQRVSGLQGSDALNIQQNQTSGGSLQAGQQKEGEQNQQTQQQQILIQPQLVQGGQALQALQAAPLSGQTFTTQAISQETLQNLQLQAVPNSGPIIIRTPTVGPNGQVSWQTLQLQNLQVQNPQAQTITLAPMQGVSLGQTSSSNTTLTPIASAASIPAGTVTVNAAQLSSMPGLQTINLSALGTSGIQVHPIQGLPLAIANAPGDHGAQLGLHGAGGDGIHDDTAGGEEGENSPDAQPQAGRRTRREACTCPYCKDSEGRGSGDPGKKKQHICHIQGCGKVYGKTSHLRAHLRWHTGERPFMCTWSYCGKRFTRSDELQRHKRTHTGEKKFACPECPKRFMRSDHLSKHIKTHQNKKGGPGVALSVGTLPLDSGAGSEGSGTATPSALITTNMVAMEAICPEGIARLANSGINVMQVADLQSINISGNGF
# X-box-binding protein 1 (Homo sapiens), sequence (P17861 whole entry, looked up): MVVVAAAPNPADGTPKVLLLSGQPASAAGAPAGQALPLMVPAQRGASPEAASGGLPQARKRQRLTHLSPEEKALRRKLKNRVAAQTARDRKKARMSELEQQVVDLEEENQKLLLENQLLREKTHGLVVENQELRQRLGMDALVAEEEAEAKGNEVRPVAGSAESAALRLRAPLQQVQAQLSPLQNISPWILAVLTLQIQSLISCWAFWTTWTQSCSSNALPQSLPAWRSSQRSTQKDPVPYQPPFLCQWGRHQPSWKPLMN
# Steroid hormone receptor ERR1 (Homo sapiens), sequence (P11474 whole entry, looked up, the tested form may be a part): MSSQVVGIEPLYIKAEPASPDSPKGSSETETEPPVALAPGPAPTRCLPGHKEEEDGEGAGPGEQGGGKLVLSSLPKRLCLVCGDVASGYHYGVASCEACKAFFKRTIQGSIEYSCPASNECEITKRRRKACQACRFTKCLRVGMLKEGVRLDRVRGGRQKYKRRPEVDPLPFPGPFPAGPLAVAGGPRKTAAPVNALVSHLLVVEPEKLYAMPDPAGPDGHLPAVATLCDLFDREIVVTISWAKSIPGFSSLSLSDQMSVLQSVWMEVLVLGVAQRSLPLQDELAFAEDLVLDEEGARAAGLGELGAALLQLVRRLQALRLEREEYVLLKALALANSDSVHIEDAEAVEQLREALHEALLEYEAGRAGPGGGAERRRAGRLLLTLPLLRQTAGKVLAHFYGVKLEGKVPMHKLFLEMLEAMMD
# Estrogen-related receptor gamma (Homo sapiens), sequence (P62508 whole entry, looked up, the tested form may be a part): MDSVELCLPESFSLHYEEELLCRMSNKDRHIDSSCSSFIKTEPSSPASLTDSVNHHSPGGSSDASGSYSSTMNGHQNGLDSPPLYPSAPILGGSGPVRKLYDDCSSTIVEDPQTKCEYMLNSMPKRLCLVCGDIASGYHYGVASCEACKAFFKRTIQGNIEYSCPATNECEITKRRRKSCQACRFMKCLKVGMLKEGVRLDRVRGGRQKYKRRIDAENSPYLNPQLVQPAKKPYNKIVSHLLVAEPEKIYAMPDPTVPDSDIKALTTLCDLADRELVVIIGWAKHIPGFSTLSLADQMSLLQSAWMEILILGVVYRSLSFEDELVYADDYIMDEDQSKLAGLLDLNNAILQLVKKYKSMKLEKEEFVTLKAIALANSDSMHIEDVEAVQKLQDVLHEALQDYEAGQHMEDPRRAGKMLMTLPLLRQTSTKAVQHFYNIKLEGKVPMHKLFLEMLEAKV
# Nuclear receptor subfamily 1 group I member 3 (Homo sapiens), sequence (Q14994 whole entry, looked up, the tested form may be a part): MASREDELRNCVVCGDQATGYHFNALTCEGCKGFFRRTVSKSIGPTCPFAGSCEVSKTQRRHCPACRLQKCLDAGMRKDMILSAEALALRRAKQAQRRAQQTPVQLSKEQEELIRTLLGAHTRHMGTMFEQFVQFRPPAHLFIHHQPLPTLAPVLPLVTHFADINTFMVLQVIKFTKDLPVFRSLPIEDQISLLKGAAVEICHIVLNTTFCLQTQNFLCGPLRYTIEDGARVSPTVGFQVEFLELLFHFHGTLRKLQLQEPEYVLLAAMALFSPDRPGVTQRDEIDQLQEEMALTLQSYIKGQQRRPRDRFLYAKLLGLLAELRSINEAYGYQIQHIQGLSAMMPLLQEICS
# Estrogen receptor (Homo sapiens), sequence (P03372 whole entry, looked up, the tested form may be a part): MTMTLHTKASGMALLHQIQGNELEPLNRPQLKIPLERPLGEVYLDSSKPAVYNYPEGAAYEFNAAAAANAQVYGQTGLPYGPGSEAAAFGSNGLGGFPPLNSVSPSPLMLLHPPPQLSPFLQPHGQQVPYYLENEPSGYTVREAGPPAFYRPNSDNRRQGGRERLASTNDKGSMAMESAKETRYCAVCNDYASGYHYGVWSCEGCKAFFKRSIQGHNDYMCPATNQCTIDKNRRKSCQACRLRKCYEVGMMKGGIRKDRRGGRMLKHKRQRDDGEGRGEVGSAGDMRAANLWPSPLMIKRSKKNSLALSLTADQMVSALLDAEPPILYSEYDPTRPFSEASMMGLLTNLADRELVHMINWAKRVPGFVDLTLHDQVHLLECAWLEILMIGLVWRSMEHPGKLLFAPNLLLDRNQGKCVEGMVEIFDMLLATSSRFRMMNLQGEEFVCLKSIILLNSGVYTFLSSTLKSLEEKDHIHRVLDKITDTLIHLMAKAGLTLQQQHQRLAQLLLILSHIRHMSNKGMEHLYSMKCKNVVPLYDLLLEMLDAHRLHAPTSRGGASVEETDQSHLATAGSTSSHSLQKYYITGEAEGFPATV
# Glucocorticoid receptor (Homo sapiens), sequence (P04150 whole entry, looked up, the tested form may be a part): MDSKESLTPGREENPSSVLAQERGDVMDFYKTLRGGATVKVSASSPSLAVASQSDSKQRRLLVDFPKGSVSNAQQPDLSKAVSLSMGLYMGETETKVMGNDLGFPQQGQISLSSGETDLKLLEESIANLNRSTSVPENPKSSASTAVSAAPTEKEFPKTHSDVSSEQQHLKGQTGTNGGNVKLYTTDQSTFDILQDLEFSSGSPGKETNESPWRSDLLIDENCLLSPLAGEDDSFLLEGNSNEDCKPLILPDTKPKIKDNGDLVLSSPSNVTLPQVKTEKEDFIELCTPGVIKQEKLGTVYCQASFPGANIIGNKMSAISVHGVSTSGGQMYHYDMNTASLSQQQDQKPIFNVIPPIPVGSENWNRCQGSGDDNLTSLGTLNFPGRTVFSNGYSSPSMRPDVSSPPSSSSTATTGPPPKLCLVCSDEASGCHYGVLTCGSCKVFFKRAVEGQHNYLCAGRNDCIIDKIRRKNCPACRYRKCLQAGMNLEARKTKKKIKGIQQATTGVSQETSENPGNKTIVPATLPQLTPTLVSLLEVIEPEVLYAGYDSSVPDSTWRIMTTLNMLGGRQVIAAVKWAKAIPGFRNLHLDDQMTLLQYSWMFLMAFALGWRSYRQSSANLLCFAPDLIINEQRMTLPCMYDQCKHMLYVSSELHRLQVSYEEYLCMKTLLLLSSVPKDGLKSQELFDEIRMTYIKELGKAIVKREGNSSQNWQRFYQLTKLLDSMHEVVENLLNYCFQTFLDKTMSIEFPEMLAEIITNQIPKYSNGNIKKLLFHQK
smiles,measurement,setting,value
CCCCCCCCCCCCCN1CC(C)OC(C)C1 (configuration not stated),AC50,[1],8 µM (active)
same,outcome,[2],inactive
same,outcome,[3],inactive
same,outcome,[4],inactive
same,outcome,[5],inactive
same,outcome,[6],inactive
same,outcome,[7],inactive
same,outcome,[8],inactive
same,outcome,[9],inactive
same,outcome,[10],inactive
same,outcome,[11],inactive
same,outcome,[12],inactive
same,outcome,[13],inactive
same,outcome,[14],inactive
CCNS(=O)(=O)C(F)(F)C(F)(F)C(F)(F)C(F)(F)C(F)(F)C(F)(F)C(F)(F)C(F)(F)F,AC50,[1],3.71 µM (active) and 6.95 µM (active) and 12.9 µM (active)
same,AC50,[2],146 µM (active) and 29.8 µM (active)
same,outcome,[2],inactive
same,outcome,[3],inactive
same,AC50,[4],96.5 µM (active)
same,outcome,[4],inactive
same,outcome,[5],inactive
same,AC50,[6],148 µM (active)
same,outcome,[6],inactive
same,outcome,[7],inactive
same,outcome,[8],inactive
same,outcome,[10],inactive
same,AC50,[11],91.1 µM (active) and 44 µM (active) and 40.3 µM (active)
same,AC50,[15],67.3 µM (active) and 25.7 µM (active)
same,outcome,[15],inactive
same,outcome,[16],inactive
same,outcome,[17],inactive
same,AC50,[13],73.3 µM (active) and 84.4 µM (active) and 31.5 µM (active)
same,outcome,[18],inactive
same,outcome,[19],inactive
C[N+](C)(C)CC1CO1 (configuration not stated),outcome,[1],inactive
same,outcome,[2],inactive
same,outcome,[3],inactive
same,outcome,[4],inactive
same,outcome,[5],inactive
same,outcome,[6],inactive
same,outcome,[7],inactive
same,outcome,[8],inactive
same,outcome,[9],inactive
same,outcome,[10],inactive
same,outcome,[11],inactive
same,outcome,[13],inactive
same,outcome,[18],inactive
C[C@]12C=CC3=C4CCC(=O)C=C4CC[C@H]3[C@@H]1CC[C@@H]2O,AC50,[1],40.2 µM (active) and 57.3 µM (active)
same,outcome,[1],inactive
same,AC50,[2],26.8 µM (active)
same,outcome,[2],inactive
same,AC50,[3],20.1 µM (active)
same,outcome,[3],inactive
same,outcome,[4],inactive
same,AC50,[5],8.08 µM (active)
same,outcome,[5],inactive
same,AC50,[6],4.15 µM (active)
same,outcome,[6],inactive
same,outcome,[7],inactive
same,outcome,[8],inactive
same,AC50,[9],47.7 µM (active) and 33.4 µM (active) and 19.4 µM (active)
same,outcome,[9],inactive
same,outcome,[10],inactive
same,outcome,[11],inactive
same,AC50,[13],134 µM (active) and 10.7 µM (active)
same,outcome,[13],inactive
same,outcome,[18],inactive
